Inconclusive results are not listed. A number with no mark means an inactive call. Calls follow the shape of the dose curve; as a rule, active = well fitted inhibition curve with a large enough effect in the signal ratio in the repeat runs (not every such curve was filed as active); inconclusive = weak or mixed curves, or effect the other way; inactive = no such curve, though single readings can be large or run the other way; the % refers to the signal ratio.
Target: Peroxisome proliferator-activated receptor delta (Homo sapiens) (UniProt Q03181)
Test: qHTS assay to identify small molecule antagonists of the peroxisome proliferator-activated receptor delta (PPARd) signaling pathway (AID 743215);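 also: cells stimulated with agonist L165041 at 300 nM final during compound exposure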
Settings: HEK293H PPARd-UAS-bla, beta-lactamase FRET ratio, antagonist, 17 h; series mostly up to 62 µM; ratio activity, negative = inhibition: at the top concentration
Text: U.S. Tox21 Program National Center for Advancing Translational Sciences [NCATS] NIH Chemical Genomics Center [NCGC] U.S. Environmental Protection Agency [EPA] National Institutes of Environmental Health Sciences [NIEHS] National Toxicology Program [NTP] U.S. Food and Drug Administration [FDA] Tox21 Assay Overview: The peroxisome proliferator-activated receptors (PPARs) are lipid-activated transcription factors of the nuclear receptor superfamily with three distinct subtypes namely PPAR alpha, PPAR delta (PPARd) and PPAR gamma. All these subtypes heterodimerizes with Retinoid X receptor (RXR) and have different physiological functions. […] To identify the compounds that inhibit PPAR-delta signaling, GeneBLAzer PPAR delta UAS-bla HEK293H cell line (Invitrogen, Carlsbad, CA, USA) containing a beta-lactamase reporter gene under the control of an Upstream Activator Sequence (UAS) was used to screen the Tox21 compound library.
Tox21 Assay Protocol Summary: PPARd-bla cells were dispensed at 3000 cells/5uL/well in 1536-well black wall/clear bottom plates using a Multidrop Combi (Thermo Fisher Scientific, Waltham, MA) dispenser. After the assay plates were incubated at 37 C and 5% CO2 for 5 h, 23 nL of compounds dissolved in DMSO, positive controls or DMSO only was transferred to the assay plate by a Pintool station (Kalypsys, San Diego, CA), followed by addition of 1ul L165041 (300 nM, final concentration in the wells). The assay plates were incubated at 37 C for 17 h, and then 1 uL of LiveBLAzerTM B/G FRET substrate was added using a Bioraptr Flying Reagent Dispenser (FRD) workstation (Beckman Coulter, Indianapolis, IN, USA). The assay plates were incubated at room temperature for 2 h and fluorescence intensity was measured by an Envision plate reader (PerkinElmer, Shelton, CT).
% is scaled to controls: 0 for no effect and ±100 for the full control effect.

Peroxisome proliferator-activated receptor delta (Homo sapiens), sequence (Q03181 whole entry, looked up): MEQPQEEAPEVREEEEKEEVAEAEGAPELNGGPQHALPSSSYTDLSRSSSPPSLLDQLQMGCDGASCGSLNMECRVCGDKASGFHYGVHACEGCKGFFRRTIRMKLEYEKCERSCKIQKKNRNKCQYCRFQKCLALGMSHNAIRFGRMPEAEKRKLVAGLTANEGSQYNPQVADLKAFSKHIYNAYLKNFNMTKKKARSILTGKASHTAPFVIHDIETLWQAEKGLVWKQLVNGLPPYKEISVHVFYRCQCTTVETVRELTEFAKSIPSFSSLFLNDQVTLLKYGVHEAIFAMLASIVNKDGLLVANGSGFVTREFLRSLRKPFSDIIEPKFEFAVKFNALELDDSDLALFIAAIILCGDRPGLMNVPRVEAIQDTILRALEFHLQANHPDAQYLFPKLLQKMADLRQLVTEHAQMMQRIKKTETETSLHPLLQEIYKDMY

| SMILES | ratio activity, negative = inhibition |
| --- | --- |
| C[N+]1(C)CCCCC1 | -4.05% |
| CCCOc1nn(C(=O)NS(=O)(=O)c2ccccc2C(=O)OC)c(=O)n1C | 0.579% |
| CC(C)(C)NC[C@H](O)c1ccc(O)cc1Cl | -1.33% |
| CC[C@H](O)C(C[C@H](C)N(C)C)(c1ccccc1)c1ccccc1 | 0.508% [at 80.4 µM] |
| CC(=O)CN(CC(C)=O)N=O | 20.3% |
| BrCC1CO1 (stereo not given) | -4.6% [at 80.4 µM] |
| ClCCN1CCCC1 | 0.503% |
| O=C(O)CBr | 12.1% |
| CC(C)(N)Cc1ccc(Cl)cc1 | -26.6% |
| CC(Cl)(Cl)Cl | 2.41% |
| CCCOC(=O)c1cncn1C(C)c1ccccc1 (stereo not given) | -5.58% |
| C=CCC1(C(C)CC)C(=O)NC(=O)NC1=O (stereo not given) | 7.6% |
| O=c1[nH]c2ccccc2o1 | -0.703% |
| CC(C)NCC(O)c1ccc([N+](=O)[O-])cc1 (stereo not given) | -17.8% |
| COP(=O)(O)OC | -0.651% [at 80.4 µM] |
| CN(CCO)CCO | 4.75% [at 80.4 µM] |
| CCCC(C)(COC(N)=O)COC(N)=O | 4.52% |
| BrCCc1ccccc1 | -2.02% [at 80.4 µM] |
| CC(Cc1ccccc1)NCCCCl (stereo not given) | 4.66% |
| CCC1(c2cccc(O)c2)CCCCN(C)C1 (stereo not given) | 6.39% |

| SMILES | ratio activity, negative = inhibition |
| --- | --- |
| C1CN2CCC1CC2 | 6.35% |
| CC[C@@H](CO)NC(=O)[C@@H]1C=C2c3cccc4[nH]cc(c34)C[C@H]2N(C)C1 | -1.37% |
| C=C(Cl)CCl | -1.16% |
| CC(C)[C@]12CC(=O)[C@H](C)[C@H]1C2 | 0.378% |
| CCOC(=O)COc1ccc(Cl)cc1Cl | 12.7% |
| CCNc1nc(Cl)nc(NC(C)(C)C)n1 | 2.74% |
| Cn1c(N)nc2c3cccnc3ccc21 | 8.96% |
| CCCCCCCC(=O)Cl | -6.84% [at 80.4 µM] |
| NCCOS(=O)(=O)O | 13.7% |
| O=C(O)c1c(Cl)ccc2cc(Cl)cnc12 | -10.8% |
| CC(C)(O)C(Cl)(Cl)Cl | 2.03% |
| CCOC(=O)c1ncn2c1CN(C)C(=O)c1c(I)cccc1-2 | 6.08% |
| CON(C)C(=O)Nc1ccc(Br)cc1 | -1.87% |
| O=c1[nH]oc2c1CCNC2 | 2.93% |
| O=C(O)C(Cl)Br (stereo not given) | -3.72% [at 80.4 µM] |
| CCC(=O)OC1(c2ccccc2)CCN(C)CC1 | 6.38% [at 80.4 µM] |
| COc1cc(CCN)cc(OC)c1OC | 6.34% [at 80.4 µM] |
| CN(C)CCN(C)C | 1.86% |
| N[C@@H](Cc1ccc(Oc2cc(I)c(O)c(I)c2)c(I)c1)C(=O)O | -4.11% |
| CCOC1Oc2ccc(OS(C)(=O)=O)cc2C1(C)C (stereo not given) | 0.0223% |

Source: PubChem BioAssay (Tox21)
